Measured values from PubChem BioAssay (NCI).
Values joined by “and” are separate entries in the source; they are usually repeats but may differ in a detail not shown here. Equal entries are not always repeated. The panel holds about 83,000 compounds, 20% with a hit somewhere; the sample as a whole holds those more often.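 Step 1: grow cells in 96-well plates. Step 2: add test compound at a single concentration. Step 3: incubate 48 h. Step 4: record percent growth.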 More than one record can exist for a structure, and the calls need not agree. Active and inactive are the calls of the source. How the source made its calls: active means growth percent below 10; inactive means the rest.

What follows are molecules tested on OVCAR-4 ovarian (assay: NCI-60 one-dose screen, 48 h (100 = growth as untreated, 0 = no growth, -100 = all killed)). Details: 10 µM unless noted.

SMILES | growth
Cc1cc(O)c(C(C)C)cc1N | 84.5% (inactive)
COc1ccc2cc3[n+](cc2c1OC)CCc1cc2c(cc1-3)OCO2 | 47.8% (inactive) and 79.1% (inactive)
COc1c(/C(C)=N/N=c2sc(C(C)=O)nn2-c2ccc(Cl)cc2)c(Oc2ccccc2)c(OC)c2occc12 | 102% (inactive) and 97.9% (inactive)
OC(COc1cccc2ccccc12)CN1CCN(c2ccc(Cl)cc2)CC1 (configuration not stated) | 35.2% (inactive) and 92.1% (inactive)
CNc1ccc2nc3ccc(=[N+](C)C)cc-3sc2c1 | -14.7% (active)
CC1=NN(c2ccccc2)C(=O)C1C(=O)c1ccccc1 (configuration not stated) | 108% (inactive)
OCCN1CCN(CCO)CC1 | 124% (inactive) and 97.7% (inactive)
CC1=CCC2CC1C2(C)C (configuration not stated) | 112% (inactive) and 109% (inactive)
COc1cc(/C=N/Nc2nc3c([nH]2)c(=O)n(C)c(=O)n3C)ccc1O | 108% (inactive)
S=C(S)N1CCCC1 | 117% (inactive) and 96.8% (inactive)
CC(=O)Oc1cc(C(=O)O)cc(OC(C)=O)c1OC(C)=O | 109% (inactive) and 97% (inactive)
CCN(CC)C(=O)c1cccnc1 | 112% (inactive)
O=C(Nc1cccc(Cl)c1)c1cc2ccccc2cc1O | 29.7% (inactive) and 10.1% (inactive)
Cn1c(SSc2ccc(-c3cccnc3)n2C)ccc1-c1cccnc1 | 80.3% (inactive) and 101% (inactive)
CN1CCN(CCC=C2c3ccccc3Sc3ccc(S(=O)(=O)N(C)C)cc32)CC1 | 80.6% (inactive) and 85.2% (inactive)
Oc1c(Cl)cc(Cl)cc1Sc1cc(Cl)cc(Cl)c1O | 78.1% (inactive) and 38.2% (inactive) and 93.3% (inactive)
Cn1c(=O)n(-c2ccc(C(C)(C)C#N)cc2)c2c3cc(-c4cnc5ccccc5c4)ccc3ncc21 | -5.93% (active) and 0.981% (active)
O=C(N/N=C/c1ccccc1)N/N=C/c1ccccc1 | 115% (inactive)
COc1ccc(-c2cn[nH]c2-c2cc(OC)c(OC)c(OC)c2)cc1N | 47.6% (inactive) and 38.8% (inactive)
C1CCCCNCCC1 | 109% (inactive)
COc1ccccc1C(C)=O | 111% (inactive) and 105% (inactive)
NS(=O)(=O)c1cc2c(cc1Cl)NC(C(Cl)Cl)NS2(=O)=O (configuration not stated) | 97.4% (inactive) and 114% (inactive)
O=C(Oc1cccc(OC(=O)c2ccccc2)c1)c1ccccc1 | 97.3% (inactive) and 92.1% (inactive)
CC1(c2ccc3ccccc3c2)CCC(=O)O1 (configuration not stated) | 110% (inactive)
CC1=C(/C=C/C(C)=C/C=C/C(C)=C/C=N/NC(=S)NC(=S)N/N=C/C=C(C)/C=C/C=C(C)/C=C/C2=C(C)CCCC2(C)C)C(C)(C)CCC1 | 17% (inactive) and -0.538% (active)
CCCCOc1cc(C(=O)NCCN(CC)CC)c2ccccc2n1 | 94.2% (inactive) and 101% (inactive)
COc1cc2c(c(OC)c1OC)-c1ccc(OC)c(=O)cc1[C@@H](NC(C)=O)CC2 | 48.4% (inactive) and 57.7% (inactive) and 56.4% (inactive)
CN1CCN(c2ccc3nc(-c4c(N)c5c(F)cccc5[nH]c4=O)[nH]c3c2)CC1 | 64.7% (inactive) and 53.9% (inactive)

The molecules below were run on SK-OV-3 ovarian in the same assay as above. Details: 10 µM unless noted.

SMILES | growth
O=[N+]([O-])c1ccccc1/C=N\Nc1ccccc1 | 90.6% (inactive) and 93.7% (inactive)
CCN(CC)CCNc1cc(-c2cccc(OC(F)(F)F)c2)nc2ccc(N3CCCC3)cc12 | 52.6% (inactive) and 10.9% (inactive) and 53.6% (inactive)
CC(=O)Nc1cc(S(=O)(=O)O)cc2cc(S(=O)(=O)O)c(N=Nc3ccccc3)c(O)c12 | 128% (inactive) and 104% (inactive)
CC(C)CNC(=O)c1ccccc1C(=O)NC1(C(=O)NCC(C)C)CCCC1 | 107% (inactive) and 99.5% (inactive)
COc1cc2nc(N3CCN(C(=O)C4COc5ccccc5O4)CC3)nc(N)c2cc1OC (configuration not stated) | 114% (inactive) and 103% (inactive) and 105% (inactive)
O=C(Cc1cccc2ccccc12)N/N=C/c1ccc2c(c1)CCC2 | 83.2% (inactive)
CC1=C(/C=C/C(C)=C/C=C/C(C)=C/C(=O)O)C(C)(C)CCC1 | 72% (inactive) and 90.2% (inactive) and 101% (inactive)
O=C(Nc1ccc(Br)cc1)c1cc(Br)ccc1O | 4.48% (active) and -11.3% (active)
Cc1cc(-c2ccc(NS(=O)(=O)c3ccccc3)c(C)c2)ccc1NS(=O)(=O)c1ccccc1 | 102% (inactive) and 126% (inactive)
O=C(CCl)c1ccc2c(c1)Nc1ccccc1S2 | 100% (inactive) and 99.3% (inactive)
CC1CCCc2sc3nc(NNC(=O)c4cnccn4)n(-c4ccccc4)c(=O)c3c21 (configuration not stated) | 17% (inactive) and -9.04% (active)
Cc1cc(O)c(C(C)C)cc1N | 100% (inactive)
COc1ccc2cc3[n+](cc2c1OC)CCc1cc2c(cc1-3)OCO2 | 88.1% (inactive) and 104% (inactive)
COc1c(/C(C)=N/N=c2sc(C(C)=O)nn2-c2ccc(Cl)cc2)c(Oc2ccccc2)c(OC)c2occc12 | 137% (inactive) and 107% (inactive)
OC(COc1cccc2ccccc12)CN1CCN(c2ccc(Cl)cc2)CC1 (configuration not stated) | 88.8% (inactive) and 100% (inactive)
CNc1ccc2nc3ccc(=[N+](C)C)cc-3sc2c1 | 35.2% (inactive) and 18.6% (inactive)
CC1=NN(c2ccccc2)C(=O)C1C(=O)c1ccccc1 (configuration not stated) | 112% (inactive)
OCCN1CCN(CCO)CC1 | 104% (inactive) and 106% (inactive) and 109% (inactive)
CC1=CCC2CC1C2(C)C (configuration not stated) | 114% (inactive) and 99% (inactive)
COc1cc(/C=N/Nc2nc3c([nH]2)c(=O)n(C)c(=O)n3C)ccc1O | 104% (inactive) and 109% (inactive)

SMILES | growth
S=C(S)N1CCCC1 | 116% (inactive) and 112% (inactive)
CC(=O)Oc1cc(C(=O)O)cc(OC(C)=O)c1OC(C)=O | 94.1% (inactive) and 102% (inactive)
CCN(CC)C(=O)c1cccnc1 | 109% (inactive)
O=C(Nc1cccc(Cl)c1)c1cc2ccccc2cc1O | -11.7% (active)
Cn1c(SSc2ccc(-c3cccnc3)n2C)ccc1-c1cccnc1 | 131% (inactive) and 120% (inactive)
CN1CCN(CCC=C2c3ccccc3Sc3ccc(S(=O)(=O)N(C)C)cc32)CC1 | 87.7% (inactive) and 96.7% (inactive)
Oc1c(Cl)cc(Cl)cc1Sc1cc(Cl)cc(Cl)c1O | 74.6% (inactive) and 96.4% (inactive)
Cn1c(=O)n(-c2ccc(C(C)(C)C#N)cc2)c2c3cc(-c4cnc5ccccc5c4)ccc3ncc21 | -28.9% (active) and -13% (active)
O=C(N/N=C/c1ccccc1)N/N=C/c1ccccc1 | 106% (inactive) and 111% (inactive)
COc1ccc(-c2cn[nH]c2-c2cc(OC)c(OC)c(OC)c2)cc1N | 23% (inactive) and 36.5% (inactive)
C1CCCCNCCC1 | 117% (inactive)
COc1ccccc1C(C)=O | 103% (inactive) and 102% (inactive)
NS(=O)(=O)c1cc2c(cc1Cl)NC(C(Cl)Cl)NS2(=O)=O (configuration not stated) | 106% (inactive) and 114% (inactive)
O=C(Oc1cccc(OC(=O)c2ccccc2)c1)c1ccccc1 | 126% (inactive) and 97.4% (inactive)
CC1(c2ccc3ccccc3c2)CCC(=O)O1 (configuration not stated) | 95.3% (inactive)
CC1=C(/C=C/C(C)=C/C=C/C(C)=C/C=N/NC(=S)NC(=S)N/N=C/C=C(C)/C=C/C=C(C)/C=C/C2=C(C)CCCC2(C)C)C(C)(C)CCC1 | 57.5% (inactive)
CCCCOc1cc(C(=O)NCCN(CC)CC)c2ccccc2n1 | 112% (inactive) and 92.8% (inactive)
COc1cc2c(c(OC)c1OC)-c1ccc(OC)c(=O)cc1[C@@H](NC(C)=O)CC2 | 13.8% (inactive) and 25.8% (inactive) and 36.1% (inactive)
CN1CCN(c2ccc3nc(-c4c(N)c5c(F)cccc5[nH]c4=O)[nH]c3c2)CC1 | 1.69% (active) and 24.6% (inactive)
